Source: PubChem BioAssay
HCV inh: blocks hepatitis C virus; 340,000 compounds, 3.4% hits; Potency, µM (titrated, usually from 41.8 µM), for inactives: top-dose activity change, negative = inhibition, most hits filed as inhibitors; Huh7.5.1 HCVcc-Cre infection, luciferase reporter, 44 h; further: potency means the concentration at half of the fitted maximal effect; on the % scale 0 is the no-effect control and ±100 the full control effect
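Antiviral activity was scored by luciferase reporter output from cells infected with HCVcc-Cre (~0.5 moi) in presence of compound, 44 h infection period, cells seeded 1,000/well 4 h prior.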
Pf growth 48h: inhibits P. falciparum growth in the first generation, 48 h | P. falciparum luciferase growth in erythrocytes, 48 h | Potency, µM (series often up to 28.7 µM), without a hit: at the top dose activity change, negative = inhibition, most hits filed as inhibitors | 310,000 compounds, 5.9% hits; further: potency means the concentration at half of the fitted maximal effect; on the % scale 0 is the no-effect control and ±100 the full control effect
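Here the parasites carry a stable luciferase gene and grow inside erythrocytes in Albumax-based RPMI medium with compound for one erythrocytic cycle. Activity is scored as loss of luminescent signal.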
Pf growth 96h: P. falciparum growth inhibition at 96 hour, primary screen for plastid delayed-death inhibitors; 320,000 compounds, 6.9% hits; Potency, µM (titrated, usually from 28.7 µM), without a hit: at the highest dose activity change, negative = inhibition, most hits filed as inhibitors; P. falciparum luciferase reporter growth, 96 h; further: potency means the concentration at half of the fitted maximal effect; on the % scale 0 is the no-effect control and ±100 the full control effect
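P. falciparum expressing integrated firefly luciferase, in erythrocytes at 2% hematocrit, 0.05% parasitemia, incubated with compounds 96 h at 37 C, 5% CO2. Growth inhibition read as loss of luminescence; two-generation exposure targets delayed-death apicoplast inhibitors.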
SARS PLpro yeast-1: inhibitors of SARS-CoV papain-like protease in yeast; S. cerevisiae expressing SARS-CoV PLpro, growth rescue; Potency, µM (top dose mostly 32.9 µM), for inactives: at the highest dose activity, positive = growth rescue, hits mostly activators; 330,000 compounds, 0.19% hits; calls by dose curve; further: potency means the concentration at half of the fitted maximal effect; 0% is about no effect; nearly all actives have a fitted effect of over 55% in size
AMA1 RON2 block: inhibitors of Plasmodium falciparum AMA1-RON2 interaction; 360,000 compounds, 0.2% hits; Potency, µM (titrated, usually from 58.2 µM), inactives show top-dose activity change, negative = inhibition, usual class: inhibitors; AlphaScreen AMA1-biotinylated RON2 peptide binding;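 further: potency means the concentration at half of the fitted maximal effect; 0% = vehicle wells and -100% = peptide control; nearly all actives have a fitted effect of over 45% in size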
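AMA1 (3D7) with his tag at 25 nM final met compounds first, then biotinylated RON2 peptide at 25 nM; detection used donor plus acceptor beads, 10 µg/mL apiece, read by AlphaScreen after 30 min at room temperature.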
NS1 function inh: inhibitors of influenza NS1 protein function; Potency, µM (doses to about 46.1 µM), for inactives: top-dose activity, positive = more growth; 270,000 compounds, 0.4% hits; AID 2326; calls by dose curve; further: potency means the concentration at half of the fitted maximal effect; actives are rising curves; nearly all actives have a fitted effect of over 50% in size
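Compounds were scored for reversing the slow growth caused by influenza A NS1 in S. cerevisiae, measured by optical density at 600 nm. Assay medium contained 2% galactose at pH 6.0; NS1-free yeast of the same strain were the positive control.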
SARS PLpro yeast-2: Rescues yeast growth by inhibiting SARS-CoV PLpro; shares compounds with SARS PLpro yeast-1; yeast expressing SARS-CoV PLpro, growth phenotype rescue; calls only; 1,000 compounds, 19% hits; AID 652038; call rule not given here
* = called active by the depositor; i = inactive; ? = inconclusive; . = not tested or not shown; + = active, no number; [ ] = remark or other dose. Only some compounds are listed: those with a hit (about 12% of all), similar ones and a draw of the others. Unless noted, the call rests on the fitted dose curve; in most records, active means well fitted curve in the direction sought with a large enough effect; inconclusive means small, poorly fitted or top-dose-only effect, or another doubt; inactive means no such curve, though single readings can be large; an effect the other way counts as inactive or inconclusive.

SMILES	HCV inh	Pf growth 48h	Pf growth 96h	SARS PLpro yeast-1	AMA1 RON2 block	NS1 function inh	SARS PLpro yeast-2
O=C(Nc1ccccn1)Nc1ccccc1Cl	-1%	61%	16%	-9%	-2%	-14%	.
Cc1ccc(C)c(OCC(=O)Nc2ccc(S(=O)(=O)Nc3onc(C)c3C)cc2)c1	-5%	25%	26%	-5%	-4%	-10%	.
Cc1ccc2nc(NC(=O)Cc3cccs3)sc2c1	?	.	113%	8%	-2%	-5%	.
C/C(CC(=O)NC1CCCCCC1)=N\NC(=O)c1cnccn1	32%	8%	-14%	3.5µM*	67%	-6%	i
O=C(CCN1CCOCC1)NC1CCCN(Cc2ccccc2F)C1 (stereo unspecified)	38%	3%	8%	?	0%	5%	i
COc1cccc(/C=N/Nc2ncnc(Cl)c2N)c1O	5.6µM*	1.7µM*	2.6µM*	4.5µM*	-19%	-28%	i
CC(=O)NC(c1ccc(Cl)cc1Cl)c1ccc2cccnc2c1O (stereo unspecified)	5.6µM*	4.1µM*	31%	?	-48%	-104%	i
C=CCc1cccc(/C=N/NC(=O)CCCNc2ccc(C)cc2)c1O	-11%	-8%	?	14µM*	-13%	1%	+
COc1ccc2c(Cl)c(C(=O)NN3CCN(C)CC3)sc2c1	?	11%	?	1%	11%	1%	.
CCc1ccc(N(C2C=CS(=O)(=O)C2)S(=O)(=O)c2ccccc2)cc1 (stereo unspecified)	7%	?	0%	-3%	8%	-4%	.
COc1cc2oc(-c3ccc(O)cc3)cc(=O)c2c(OC)c1O	-16%	?	?	0%	-11%	1%	.
CCOc1ccc(NC(C)c2cc(Cl)ccc2O)cc1 (stereo unspecified)	2%	-2%	0%	-3%	-8%	-46%	.
COc1ccccc1C(=O)NC(=S)Nc1ccc(NC(=O)c2cccs2)cc1	?	?	8%	?	7%	24%	i
CCc1ccc2c(c1)C(c1ccc(N3CCOCC3)cc1)=NNC(c1ccncc1)=N2	-19%	?	-6%	-2%	0%	1%	.
CCn1cc(C(=O)O)c(=O)c2cc(F)c(N3CCN(S(=O)(=O)c4ccc(NC(=O)OC)cc4)CC3)cc21	15%	4.7µM*	?	?	6%	?	i
CCOC(=O)c1ccc2c(c1)nc(-c1ccccn1)n2CC	?	39%	140%	1%	27%	-14%	.
CCN(C(=O)COC(=O)c1cccnc1SC)c1c(N)n(Cc2ccccc2)c(=O)[nH]c1=O	5%	-13%	4%	-6%	2%	.	.
CC(C)(C)OC(=O)C[C@@H]1C/C=C\C[C@@H](CC(=O)N[C@H](CO)Cc2ccccc2)C(=O)NC[C@H](c2ccccc2)OC1=O	3%	.	.	-3%	8%	.	.
O=C(CN1C(=O)C2C3C=CC(C3)C2C1=O)NCc1ccccc1 (stereo unspecified)	11%	2%	57%	?	0%	4%	i
CC(C)(C)C1CCC(=NNC(=O)c2ccco2)CC1 (stereo unspecified)	3%	37%	?	-2%	80%	0%	.
COc1ccc(S(=O)(=O)Cc2ccc(C(=O)N3CCC(C(N)=O)CC3)o2)cc1	14%	.	-18%	-2%	9%	?	.
CC1(c2ccccc2)CC(C)(C)N(C(N)=O)c2ccccc21 (stereo unspecified)	?	-17%	?	1%	-15%	5%	.
CC(C)N1C/C(=C/c2ccsc2)C(=O)/C(=C/c2ccsc2)C1	?	?	?	22µM*	-24%	-10%	i
CCOc1ccc(CNC(=S)NCc2ccc(OCC)cc2)cc1	?	19%	7%	13µM*	17%	10%	+
CC1(C)NC(=O)N(CC(=O)N2CCCC(C(F)(F)F)C2)C1=O (stereo unspecified)	23%	?	21%	4%	2%	.	.
